From PubChem BioAssay (Tox21)
Inconclusive results are not listed. Active and inactive are the calls of the source. Unless noted, calls follow the shape of the dose curve; as a rule, active = well fitted curve in the direction sought with a large enough effect in the repeat runs; inconclusive = weak or mixed curves; inactive = flat fitted curve, though single readings scatter.

What was measured:
[1] = qHTS assay to test for compound auto fluorescence at 535 nm (green) in HEK293 cells (AID 720680)
[2] = qHTS assay to test for compound auto fluorescence at 460 nm (blue) in HEK293 cell free culture (AID 720681)
In short: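 Test compounds were pinned into cell-free culture medium (DMEM with 10% FBS) and fluorescence was read directly at Ex/Em 405/460 nm. Signals were expressed as fluorescence equivalents of triamterene, with DMSO vehicle as control.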

[3] = qHTS assay to test for compound auto fluorescence at 535 nm (green) in HEK293 cell free culture (AID 720682)
In short: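 Green-channel intensity (Ex/Em 485/535 nm) was recorded from compound-treated wells containing only DMEM with 10% FBS. Fluorescein provided the equivalency standard.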

[4] = qHTS assay to test for compound auto fluorescence at 590 nm (red) in HEK293 cell free culture (AID 720683)
In short: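 Tox21 10K library compounds were pinned into cell-free DMEM with 10% FBS and fluorescence was read at excitation 540 nm. Activity is expressed as Rose Bengal sodium equivalency.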

[5] = qHTS assay to test for compound auto fluorescence at 460 nm (blue) in HepG2 cell free culture (AID 720685)
In short: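 Compound (23 nL) or DMSO pinned into cell-free MEM with 10% FBS; blue fluorescence read at 405/460 nm excitation/emission, expressed as auto-fluorescence equivalency to triamterene.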

[6] = qHTS assay to test for compound auto fluorescence at 535 nm (green) in HepG2 cell free culture (AID 720686)
[7] = qHTS assay to test for compound auto fluorescence at 460 nm (blue) in HepG2 cells (AID 720687)
In short: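 Cells (2,000/well in MEM with 10% FBS) attached overnight at 37 C, then were exposed to compound or DMSO for 1 hr at 37 C, 5% CO2. Fluorescence read at Ex/Em 405/460 nm, expressed as triamterene-equivalent signal.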

[8] = molecular target: Glucocorticoid receptor (Homo sapiens) (UniProt P04150); assay: qHTS assay to identify small molecule agonists of the glucocorticoid receptor (GR) signaling pathway (AID 720691; active = well fitted activation curve with a large enough effect in the signal ratio in the repeat runs, not every such curve was filed as active; the % refers to the signal ratio)
In short: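 GR-bla HeLa cells (beta-lactamase reporter under glucocorticoid response element) were plated 4 h at 37 C/5% CO2, given compounds in DMSO, and incubated 18 h at 37 C. LiveBLAzer B/G FRET substrate was added for 2 h at room temperature, then fluorescence intensity read.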

[9] = molecular target: Glucocorticoid receptor (Homo sapiens) (UniProt P04150); assay: qHTS assay to identify small molecule antagonists of the glucocorticoid receptor (GR) signaling pathway (AID 720692; active = well fitted inhibition curve with a large enough effect in the signal ratio in the repeat runs, not every such curve was filed as active; the % refers to the signal ratio)
In short: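 GR-bla HeLa cells (beta-lactamase reporter under glucocorticoid response element) were pre-plated 4 h at 37 C, treated with compounds plus 5 nM dexamethasone (final) for 18 h, then read by LiveBLAzer B/G FRET fluorescence after 2 h.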

Measured: Potency

Sequence of Glucocorticoid receptor (Homo sapiens) (P04150 whole entry, looked up): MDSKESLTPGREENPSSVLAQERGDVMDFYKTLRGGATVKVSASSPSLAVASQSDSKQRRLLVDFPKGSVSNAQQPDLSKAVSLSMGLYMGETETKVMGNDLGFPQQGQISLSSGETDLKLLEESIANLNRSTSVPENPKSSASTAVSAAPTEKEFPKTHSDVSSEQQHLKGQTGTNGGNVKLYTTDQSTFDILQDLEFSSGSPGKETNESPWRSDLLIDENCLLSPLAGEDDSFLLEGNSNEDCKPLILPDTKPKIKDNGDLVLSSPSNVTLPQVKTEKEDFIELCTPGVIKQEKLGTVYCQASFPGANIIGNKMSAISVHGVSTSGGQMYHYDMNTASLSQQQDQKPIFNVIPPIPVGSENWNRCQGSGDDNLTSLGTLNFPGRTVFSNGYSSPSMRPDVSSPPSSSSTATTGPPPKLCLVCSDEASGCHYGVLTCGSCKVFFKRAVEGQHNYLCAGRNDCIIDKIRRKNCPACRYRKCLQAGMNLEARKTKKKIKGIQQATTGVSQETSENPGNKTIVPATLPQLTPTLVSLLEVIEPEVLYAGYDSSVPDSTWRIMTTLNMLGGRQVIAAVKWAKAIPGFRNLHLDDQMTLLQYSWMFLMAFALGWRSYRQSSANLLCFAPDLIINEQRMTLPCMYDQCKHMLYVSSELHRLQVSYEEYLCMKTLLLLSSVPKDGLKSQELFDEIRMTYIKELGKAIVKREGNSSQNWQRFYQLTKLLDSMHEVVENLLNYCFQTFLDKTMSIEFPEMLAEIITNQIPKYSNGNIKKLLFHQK

CCc1cccc(CC)c1N
inactive: all assays above

Cc1ccccc1Cl
inactive: all assays above

C[n+]1ccn(CCO)c1
inactive: all assays above
